Measurements: PubChem BioAssay AID1159580 (chemical genetic matrix, 2015)
The campaign covered roughly 5,500 compounds. About 2,000 (36%) were called active. Not shown: some 18% with an inconclusive outcome. No stated cut-off is given here; in the data, active means normalized growth mostly below about 0.91 (no sharp cut-off); inconclusive means no clear call, values can overlap the other calls; inactive means mostly above about 0.92. Some of the results follow.

Assay: chemical genetic growth profiling, strain panel (AID 1159580);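 further: tested at 20 µM; growth read once vehicle control cultures reached saturation at 30 °C; 1 = growth at the plate median or of vehicle wells; lower values mean less growth of the strain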
Conditions: growth OD

Measured: normalized growth

CCC1(c2ccccc2)C(=O)NCNC1=O
inactive: S. cerevisiae deletion strains, locus YJR075W, strain HOC1, hits give low values 1.01 | S. cerevisiae deletion strains, locus YKL009W, strain mrt4, hits give low values 0.998 | S. cerevisiae deletion strains, locus YKL068W, hits give low values 0.997 | S. cerevisiae deletion strains, locus YKL085W, strain MDH1 (second series), hits give low values 0.996 | S. cerevisiae deletion strains, locus YKL085W, strain MDH1, hits give low values 0.996 | S. cerevisiae deletion strains, locus YKL160W, strain elf1, hits give low values 1.02 | S. cerevisiae deletion strains, locus YKL190W, strain CNB1, hits give low values 1.01 | S. cerevisiae deletion strains, locus YKR001C, strain vps1, hits give low values 0.995 | S. cerevisiae deletion strains, locus YKR026C, strain gcn3, hits give low values 0.978 | S. cerevisiae deletion strains, locus YKR091W, strain srl3, hits give low values 0.999 | S. cerevisiae deletion strains, locus YLL001W, strain dnm1, hits give low values 1.02 | S. cerevisiae deletion strains, locus YLL026W, hits give low values 1 | S. cerevisiae deletion strains, locus YLL041C, strain sdh2, hits give low values 1.01 | S. cerevisiae deletion strains, locus YLR027C, strain aat2, hits give low values 1.01 | S. cerevisiae deletion strains, locus YLR039C, strain RIC1, hits give low values 0.971 | S. cerevisiae deletion strains, locus YLR058C, strain SHM2, hits give low values 1.01 | S. cerevisiae deletion strains, locus YLR102C, strain apc9, hits give low values 0.996 | S. cerevisiae deletion strains, locus YLR113W, strain HOG1, hits give low values 0.993 | S. cerevisiae deletion strains, locus YLR221C, strain rsa3, hits give low values 1.01 | S. cerevisiae deletion strains, locus YLR258W, strain gsy2, hits give low values 1.01 | S. cerevisiae deletion strains, locus YLR262C, strain YPT6 (second series), hits give low values 1.03 | S. cerevisiae deletion strains, locus YLR262C, strain YPT6, hits give low values 0.995 | S. cerevisiae deletion strains, locus YLR268W, strain sec22, hits give low values 0.981 | S. cerevisiae deletion strains, locus YLR320W, strain mms22, hits give low values 1.02 | S. cerevisiae deletion strains, locus YLR330W, strain CHS5, hits give low values 1.01 | S. cerevisiae deletion strains, locus YLR342W, strain FKS1 (second series), hits give low values 1.01 | S. cerevisiae deletion strains, locus YLR342W, strain FKS1, hits give low values 1.03 | S. cerevisiae deletion strains, locus YLR357W, strain rsc2, hits give low values 1.02 | S. cerevisiae deletion strains, locus YLR370C, strain arc18, hits give low values 1.01 | S. cerevisiae deletion strains, locus YLR371W, strain rom2, hits give low values 1 | S. cerevisiae deletion strains, locus YLR384C, strain iki3, hits give low values 1.01 | S. cerevisiae deletion strains, locus YLR418C, strain cdc73, hits give low values 0.992 | S. cerevisiae deletion strains, locus YML016C, strain PPZ1, hits give low values 1 | S. cerevisiae deletion strains, locus YML032C, strain rad52, hits give low values 0.992 | S. cerevisiae deletion strains, locus YML120C, strain ndi1, hits give low values 1.01 | S. cerevisiae deletion strains, locus YML124C, strain tub3, hits give low values 0.995 | S. cerevisiae deletion strains, locus YMR058W, strain fet3, hits give low values 0.995 | S. cerevisiae deletion strains, locus YMR078C, strain ctf18, hits give low values 1 | S. cerevisiae deletion strains, locus YMR125W, strain sto1, hits give low values 0.979 | S. cerevisiae deletion strains, locus YMR129W, hits give low values 0.99 | S. cerevisiae deletion strains, locus YMR205C, strain PFK2, hits give low values 1.02 | S. cerevisiae deletion strains, locus YMR223W, strain ubp8, hits give low values 0.995 | S. cerevisiae deletion strains, locus YMR231W, strain pep5, hits give low values 1.01 | S. cerevisiae deletion strains, locus YMR263W, strain SAP30, hits give low values 0.982 | S. cerevisiae deletion strains, locus YMR307W, strain GAS1, hits give low values 0.998 | S. cerevisiae deletion strains, locus YNL067W, strain RPL9B, hits give low values 1.01 | S. cerevisiae deletion strains, locus YNL071W, strain lat1, hits give low values 1 | S. cerevisiae deletion strains, locus YNL128W, strain TEP1, hits give low values 1.02 | S. cerevisiae deletion strains, locus YNL153C, strain GIM3, hits give low values 1.13 | S. cerevisiae deletion strains, locus YNL175C, strain NOP13, hits give low values 0.997 | S. cerevisiae deletion strains, locus YNL183C, strain NPR1, hits give low values 0.975 | S. cerevisiae deletion strains, locus YNL197C, strain WHI3, hits give low values 0.976 | S. cerevisiae deletion strains, locus YNL209W, strain ssb2, hits give low values 1.01 | S. cerevisiae deletion strains, locus YNL224C, strain SQS1, hits give low values 1 | S. cerevisiae deletion strains, locus YNL233W, strain BNI4, hits give low values 1 | S. cerevisiae deletion strains, locus YNL248C, strain rpa49, hits give low values 1.01 | S. cerevisiae deletion strains, locus YNL250W, strain rad50, hits give low values 0.998 | S. cerevisiae deletion strains, locus YNL271C, strain bni1, hits give low values 0.993 | S. cerevisiae deletion strains, locus YNL298W, strain CLA4, hits give low values 1.01 | S. cerevisiae deletion strains, locus YNL307C, strain MCK1, hits give low values 0.995 | S. cerevisiae deletion strains, locus YNL322C, strain KRE1 (second series), hits give low values 1.01 | S. cerevisiae deletion strains, locus YNL322C, strain KRE1, hits give low values 1 | S. cerevisiae deletion strains, locus YNR049C, strain mso1, hits give low values 1 | S. cerevisiae deletion strains, locus YNR052C, strain pop2, hits give low values 0.998 | S. cerevisiae deletion strains, locus YOL006C, strain TOP1, hits give low values 0.989 | S. cerevisiae deletion strains, locus YOL012C, strain htz1 0.947 | S. cerevisiae deletion strains, locus YOL147C, strain pex11, hits give low values 0.988 | S. cerevisiae deletion strains, locus YOR001W, strain rrp6, hits give low values 0.981 | S. cerevisiae deletion strains, locus YOR061W, strain CKA2, hits give low values 1 | S. cerevisiae deletion strains, locus YOR069W, strain VPS5, hits give low values 1.01 | S. cerevisiae deletion strains, locus YOR070C, strain gyp1, hits give low values 1.01 | S. cerevisiae deletion strains, locus YOR080W, strain dia2, hits give low values 1.01 | S. cerevisiae deletion strains, locus YOR083W, strain WHI5 (second series), hits give low values 1 | S. cerevisiae deletion strains, locus YOR083W, strain WHI5, hits give low values 1.02 | S. cerevisiae deletion strains, locus YOR106W, strain vam3, hits give low values 1.01 | S. cerevisiae deletion strains, locus YOR136W, strain idh2, hits give low values 1 | S. cerevisiae deletion strains, locus YOR144C, strain elg1, hits give low values 0.992 | S. cerevisiae deletion strains, locus YOR184W, strain ser1, hits give low values 1.01 | S. cerevisiae deletion strains, locus YOR231W, strain MKK1, hits give low values 1 | S. cerevisiae deletion strains, locus YOR265W, strain rbl2, hits give low values 1 | S. cerevisiae deletion strains, locus YOR270C, strain vph1, hits give low values 1.02 | S. cerevisiae deletion strains, locus YOR290C, strain snf2, hits give low values 1.01 | S. cerevisiae deletion strains, locus YOR316C, strain cot1, hits give low values 0.996 | S. cerevisiae deletion strains, locus YPL051W, strain arl3, hits give low values 1.01 | S. cerevisiae deletion strains, locus YPL055C, strain LGE1, hits give low values 1.01 | S. cerevisiae deletion strains, locus YPL078C, strain atp4, hits give low values 0.994 | S. cerevisiae deletion strains, locus YPL106C, strain sse1, hits give low values 1.01 | S. cerevisiae deletion strains, locus YPL240C, strain hsp82, hits give low values 0.992 | S. cerevisiae deletion strains, locus YPL241C, strain CIN2, hits give low values 1.01 | S. cerevisiae deletion strains, locus YPL256C, strain CLN2, hits give low values 1 | S. cerevisiae deletion strains, locus YPR119W, strain clb2, hits give low values 0.996 | S. cerevisiae deletion strains, locus YPR141C, strain kar3, hits give low values 0.989 | S. cerevisiae deletion strains, locus YPR163C, strain tif3, hits give low values 0.994 | S. cerevisiae deletion strains, locus YPR167C, strain met16, hits give low values 0.995 | S. cerevisiae deletion strains, strain wtn01, hits give low values 0.991 | S. cerevisiae strains, strain wild type, hits give low values 1.01
